We go through 15 compounds from PubChem BioAssay (EPA / NIEHS).

Inconclusive results are not listed. The source made the active and inactive calls. Rule for the calls: active = hit-call score of the fitted dose curve at least 0.9, where 1 is the maximum; inconclusive = response in the unintended direction; inactive = score below 0.9.

rat Peripheral-type Benzodiazepine Receptor (PBR), Tspo (gene 24230), sequence (P16257 whole entry, looked up): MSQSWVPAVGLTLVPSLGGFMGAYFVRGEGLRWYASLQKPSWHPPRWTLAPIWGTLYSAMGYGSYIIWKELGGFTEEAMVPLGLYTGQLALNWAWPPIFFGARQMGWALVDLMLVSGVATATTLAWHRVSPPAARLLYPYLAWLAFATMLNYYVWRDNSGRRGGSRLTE

In the assay the target is rat Peripheral-type Benzodiazepine Receptor (PBR), Tspo (gene 24230) (UniProt P16257). In words: NVS_MP_rPBR: NovaScreen (NVS) Membrane Protein Assay for rat Peripheral-type Benzodiazepine Receptor (PBR) (AID 2283335). The procedure:
NVS_MP_rPBR is a biochemical, single-readout assay that uses extracted gene-proteins from Rat kidney membranes in a tissue-based cell-free assay. Measurements were taken 1 hour after chemical dosing in a 48-well plate.NVS_MP_rPBR is one of one assay component(s) measured or calculated from the NVS_MP_rPBR assay. It is designed to make measurements of radioligand binding, a form of binding reporter, as detected with scintillation counting signals by Filter-based radiodetection technology.Data from the assay component NVS_MP_rPBR was analyzed into 1 assay endpoint. This assay endpoint, NVS_MP_rPBR, was analyzed in the positive analysis fitting direction relative to DMSO as the negative control and baseline of activity. Using a type of binding reporter, loss-of-signal activity can be used to understand changes in the binding as they relate to the gene Tspo. Furthermore, this assay endpoint can be referred to as a primary readout, because the performed assay has only produced 1 assay endpoint. To generalize the intended target to other relatable targets, this assay endpoint is annotated to the transporter intended target family, where the subfamily is cholesterol transporter.
Binding assays used specific radioligands (tritiated, iodinated) with non-radioactive competitive displacement ligands in agonist or antagonist protocols (as indicated) and various reference compounds and inhibitors to titrate specific binding to receptors and transporters. Most enzyme assays (CYPs, kinases, phosphatases, proteases, HDACs) used recombinant protein and specific substrates (fluorescence mostly, some colorimetric and radioactive) and inhibitors, followed by a biochemical separation of substrate and product. All assays for the biochemical HTS were initially run in duplicate at a single concentration (10 uM for CYP450 assays and 25 uM for all others). […] Each assay was run with positive and negative controls, and concurrent controls on every plate. The follow-up (secondary) screen tested active chemical-pairs in concentration series, as well as a few additional assays not tested in the primary screen, some selected negative inactives, and several cases re-run in the concentration series for confirmatory purposes.
Turning to `CCCCC(CC)COC(C)=O` (stereo not given), the result was inactive.
For orientation: AC50 means the midpoint of the concentration-response curve, whichever way the signal moves. For the compound `Cc1cc(=O)oc2cc(N(C)C)ccc12`, the AC50 was 25 µM (active).
The same measure, in the same setting: next, `CCCCN(CCCC)C(=O)N(CCCC)CCCC`: 10.4 µM (active); `Cc1ccc(S(=O)(=O)Oc2ccc(N=Nc3ccc(-c4ccc(N=Nc5c(O)ccc6cc(S(=O)(=O)O)cc(S(=O)(=O)O)c56)c(C)c4)cc3C)cc2)cc1`: 0.118 µM (active).
As for `O=C1OC[C@H](Cc2cccc(O)c2)[C@H]1Cc1cccc(O)c1`, the AC50 was 5.43 µM (active).
On to `C=CC(=O)OCCCC`, for which the result was inactive.
`CN(C)C(=S)SC(=S)N(C)C`: the compound was called inactive.
For the compound `c1ccc(Oc2ccccc2)cc1`, the result was inactive.
On to `CS(=O)(=O)OCCCCOS(C)(=O)=O`, for which the result was inactive.
As to `CN(C)C(=O)Nc1ccc(Oc2ccc(Cl)cc2)cc1`, the AC50 is 5.74 µM (active).
Same read-out and setting: the value for `CCCCC(CC)COC(=O)c1ccc(O)cc1` (stereo not given) was 1.23 µM (active).
As for `Nc1ccc2cc(S(=O)(=O)O)cc(O)c2c1N=Nc1ccccc1C(F)(F)F`, the AC50 was 5.02 µM (active).
As for `COc1ccc(N=Nc2cc(C)c(N=Nc3ccc(S(=O)(=O)O)cc3)cc2OC)cc1`, the AC50 is 0.0418 µM (active).
For the compound `CCCCCCCCCCCCCCCC(=O)OC/C=C(C)/C=C/C=C(C)/C=C/C1=C(C)CCCC1(C)C`, the call was inactive.
`CCOc1ccc(N=Nc2ccc(C=Cc3ccc(N=Nc4ccc(OCC)cc4)cc3S(=O)(=O)O)c(S(=O)(=O)O)c2)cc1`: the AC50 is 5.82 µM (active).
